# Structures can show the parent of a compound that is named as a salt.
# System: HL-1
# Assay: relative cell viability (CellTiter-Glo) vs DMSO control (% of DMSO control); higher = more viable cells
# Procedure, shortened: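 In 384-well plates, 1000 HL-1 mouse atrial cardiomyocytes per well were plated with compounds at 40, 200, 1000 or 5000 nM in 0.01% DMSO. Hypoxia at 1% O2 for 48 h began one day later and was followed by 24 h of reoxygenation, with parallel plates held in normoxia. CellTiter-Glo luminescence gave cell viability relative to vehicle-treated control cells.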
# [1] = oxygen condition: hypoxia 48 h (1% O2) + reoxygenation 24 h, 40 nM
# [2] = oxygen condition: hypoxia 48 h (1% O2) + reoxygenation 24 h, 200 nM
# [3] = oxygen condition: hypoxia 48 h (1% O2) + reoxygenation 24 h, 1000 nM
# [4] = oxygen condition: hypoxia 48 h (1% O2) + reoxygenation 24 h, 5000 nM
# [5] = oxygen condition: normoxia 72 h, 40 nM
# [6] = oxygen condition: normoxia 72 h, 200 nM
# [7] = oxygen condition: normoxia 72 h, 1000 nM
# [8] = oxygen condition: normoxia 72 h, 5000 nM
SMILES,relative cell viability [1],relative cell viability [2],relative cell viability [3],relative cell viability [4],relative cell viability [5],relative cell viability [6],relative cell viability [7],relative cell viability [8]
CC(S)C(=O)NCC(=O)O (stereo unspecified) [Tiopronin],95.4,102,104,105,99.2,98.9,101,103
COc1ccc(-c2nc3cc(C4=NNC(=O)CC4C)ccc3[nH]2)cc1 (stereo unspecified) [Pimobendan],107,108,99.1,109,109,102,114,111
CC1CNc2c(cccc2S(=O)(=O)N[C@@H](CCCNC(=N)N)C(=O)N2CC[C@@H](C)C[C@@H]2C(=O)O)C1 (stereo partly specified) [Argatroban],97.7,97.5,94.6,106,97.3,95.6,97.6,106
O=C(c1ccccc1)c1ccc2n1CCC2C(=O)O (stereo unspecified) [Ketorolac],104,105,104,109,102,98.3,103,111
Nc1nc2[nH]cnc2c(=S)[nH]1 [Thioguanine],97.1,79.2,65.6,24.5,82.9,75.5,64,22.5
CC(=O)OCC[N+](C)(C)C [Acetylcholine chloride],93.2,99.1,101,106,91.7,101,104,106
Fc1ccc(C(c2ccc(F)cc2)N2CCN(C/C=C/c3ccccc3)CC2)cc1 [Flunarizine 2HCl],93.6,100,98.7,117,107,99.7,109,114
O=C(O)Cc1cc(I)c(Oc2ccc(O)c(I)c2)c(I)c1 [Tiratricol],96.6,99.5,104,119,103,103,101,126
CC(C)NCC(O)COc1cccc2ccccc12 (stereo unspecified) [Propranolol HCl],99.8,109,103,109,107,100,92.5,106
CCCS(=O)(=O)Nc1ccc(F)c(C(=O)c2c[nH]c3ncc(-c4ccc(Cl)cc4)cc23)c1F [Vemurafenib],102,111,107,111,104,96.2,106,118
Nc1ncn([C@@H]2O[C@H](CO)[C@@H](O)[C@H]2O)c(=O)n1 [Azacitidine],105,101,102,83,98.6,103,90.1,84.5
CCCNC(C)C(=O)Nc1c(C)csc1C(=O)OC (stereo unspecified) [Articaine HCl],105,103,57.4,105,103,101,103,107
C[C@H](Cc1cc2c(c(C(N)=O)c1)N(CCCO)CC2)NCCOc1ccccc1OCC(F)(F)F [Silodosin],106,98.3,102,105,102,104,108,104
Clc1ccc(COC(Cn2ccnc2)c2ccc(Cl)cc2Cl)c(Cl)c1 (stereo unspecified) [Miconazole],96.8,99.4,98.3,104,101,101,101,106
O=C(Nc1ccc([N+](=O)[O-])cc1Cl)c1cc(Cl)ccc1O [Niclosamide],10,3.13,58.1,17.5,8.34,2.9,56.2,7.03
CCCCC[C@H](O)/C=C/[C@H]1[C@H](O)CC(=O)[C@@H]1CCCCCCC(=O)O [Alprostadil],104,106,107,107,108,102,111,101
CCCCN(CCCC)CCCOC(=O)c1ccc(N)cc1 [Butacaine],103,101,106,106,103,92.7,102,104
CN1[C@@H]2CC[C@H]1C[C@@H](OC(=O)c1c[nH]c3ccccc13)C2 [Tropisetron],99.6,103,100,104,98.7,101,104,66
CCCC(=O)[O-].[Na+] [Sodium butyrate],103,101,99.4,107,98.7,99.2,105,107
CC(C)C[C@H](NC(=O)[C@H](Cc1ccccc1)NC(=O)c1cnccn1)B(O)O [Bortezomib],10.4,10,8.52,4.58,12.9,10.5,6.82,4.44
CS(=O)(=O)Nc1ccc([N+](=O)[O-])cc1Oc1ccccc1 [Nimesulide],105,105,109,103,108,105,102,104
Cc1ccc(Nc2nccc(N(C)c3ccc4c(C)n(C)nc4c3)n2)cc1S(N)(=O)=O [Pazopanib],104,108,102,116,92.7,102,110,110

# Reference: the supplement of paper PMC8371130
